# Shown are actives, neighbours in structure and some others; about 3.1% of the full set was active somewhere.
# PLK1 PBD inh: inhibitors of human PLK1 polo-box domain binding; P53350; AID 720504; 2.8% of 360,000 active; Potency, µM, inactives show max response, negative = inhibition, hits mostly inhibitors; Plk1 PBD binding of FITC phosphopeptide, fluorescence polarization; note: series mostly up to about 57 µM; % is set by controls: 0 for no effect and ±100 for the full control effect; nearly all actives have a fitted effect of over 65% in size
# Target sequence (P53350 whole entry, looked up, the tested form may be a part): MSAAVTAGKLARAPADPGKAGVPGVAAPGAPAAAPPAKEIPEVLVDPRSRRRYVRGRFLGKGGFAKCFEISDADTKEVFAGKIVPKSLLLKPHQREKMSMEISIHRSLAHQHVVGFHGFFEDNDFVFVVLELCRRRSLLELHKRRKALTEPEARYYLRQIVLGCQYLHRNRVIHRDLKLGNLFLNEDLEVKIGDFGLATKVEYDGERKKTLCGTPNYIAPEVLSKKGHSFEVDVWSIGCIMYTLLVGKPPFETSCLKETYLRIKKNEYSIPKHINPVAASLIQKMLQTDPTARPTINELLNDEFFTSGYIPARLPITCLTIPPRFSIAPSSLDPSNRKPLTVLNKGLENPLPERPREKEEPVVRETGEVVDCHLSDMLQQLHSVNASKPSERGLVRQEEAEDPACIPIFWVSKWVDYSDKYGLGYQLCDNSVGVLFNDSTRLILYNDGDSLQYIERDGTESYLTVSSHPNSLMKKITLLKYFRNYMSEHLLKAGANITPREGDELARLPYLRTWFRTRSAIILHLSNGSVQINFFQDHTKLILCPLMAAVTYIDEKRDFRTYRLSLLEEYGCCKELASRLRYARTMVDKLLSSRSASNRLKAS
# ASM inhibitor: human S-ASM enzyme inhibition. placental ASM, HMU-PC fluorogenic substrate, 60 min. Potency, µM (top dose mostly 57.5 µM), for inactives: top-dose activity change, negative = inhibition, usual class: inhibitors. 0.006% of 340,000 active
#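 HMU-PC0 cleavage (9 uM final) by human placental ASM, 60 min at 37 °C following 10 min compound exposure at RT; stopped at pH 10, fluorescence Ex 386/Em 447 nm.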
# VDR inh: blocks the human vitamin D receptor | P11473 | VDR-SRC2-3 peptide fluorescence polarization, 2 h | Potency, µM, without a hit: max response, negative = inhibition, most hits filed as inhibitors | 0.93% of 400,000 active; note: % is set by controls: 0 for no effect and ±100 for the full control effect
#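 Signal is fluorescence polarization, reporting how far test compounds block the interaction of VDR with the SRC2-3 coregulator peptide after a 2 h room-temperature incubation.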
# Tb PFK inh: inhibitors of T. brucei phosphofructokinase. O15648. T. brucei PFK, ADP-Glo luminescence. Potency, µM (series often up to 57.5 µM), for inactives: at the top dose activity, negative = inhibition, usual class: inhibitors. 0.17% of 330,000 active. AID 485367;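 note: 0% = uninhibited 1x PFK enzyme wells and -100% = no-enzyme wells; nearly all actives have a fitted effect of over 60% in size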
#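 Luminescent ADP detection (ADP-Glo, two-step: ATP depletion then ADP-to-ATP conversion for luciferase) reported PFK activity after 45 min room-temperature reaction of 1.25 nM enzyme with 0.5 mM F6P and 0.1 mM ATP at pH 8.0.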
# Pin1 inhibitor: blocks the human prolyl isomerase Pin1 | Q13526 | Pin1 FP peptide displacement, HiFluor488, 10 min | Potency, µM (top dose mostly 115 µM), without a hit: top-dose activity, negative = inhibition, hits mostly inhibitors | 0.009% of 390,000 active | AID 504891; active = well fitted inhibition curve with a large enough effect in the polarisation, with a control signal flat, not every such curve was filed as active; inconclusive = small, poorly fitted or top-dose-only effect, or effect the other way, or a change in a side signal; inactive = no such curve, though single readings can be large or run the other way; the % refers to the polarisation; note: % is set by controls: 0 for no effect and ±100 for the full control effect
# TDP1 block: inhibitors of human tyrosyl-DNA phosphodiesterase TDP1; recombinant TDP1, AlphaScreen DNA substrate cleavage; Potency, µM (top dose mostly 130 µM), for inactives: at the top dose activity change, negative = inhibition, actives largely listed as inhibitors; 0.28% of 350,000 active; AID 485290; note: % is set by controls: 0 for no effect and ±100 for the full control effect; nearly all actives have a fitted effect of over 40% in size
#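 Steps: enzyme plus compound, 15 min RT; add biotin/phosphotyrosine-FITC oligonucleotide (15 nM final), react 5 min; add donor/acceptor beads (10 ug/ml final), 10 min; read AlphaScreen. Tdp1 at 1 nM final.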
# The depositor's hits bear a star; ? = inconclusive; . = no result given; [ ] = dose if it differs, or a comment. Unless noted, calls come from the whole dose curve; as a rule, active = well fitted curve in the direction sought with a large enough effect; inconclusive = small, poorly fitted or top-dose-only effect, or another doubt; inactive = no such curve, though single readings can be large; an effect the other way counts as inactive or inconclusive. Potency is the fitted concentration of half-maximal effect.
SMILES,PLK1 PBD inh,ASM inhibitor,VDR inh,Tb PFK inh,Pin1 inhibitor,TDP1 block
Cc1cccc(NC(=O)c2ccccc2Br)n1,27µM*,3%,-12%,-2%,-1%,5%
CC(C)[C@H](NC(=O)Cc1ccccc1)C(=O)OCc1cc(=O)n2c(n1)sc1ccccc12,-26%,-14%,2%,-14%,?,.
CC1(C)Cc2c(sc(NC(=O)C(=O)NCCCN3CCOCC3)c2C#N)CO1,12µM*,-2%,-5%,?,0%,3%
Fc1ccc(NC(=S)NCc2ccccc2)cc1,-11%,4%,-3%,-7%,-11%,.
CSCCC(NC(=O)c1ccoc1C)C(=O)O (stereo not drawn),1%,3%,-9%,-1%,-2%,-1%
CCN(Cc1ccccc1)C(=O)C(CC(C)C)NS(=O)(=O)c1ccc2c(c1)CCN2C(C)=O (stereo not drawn),.,.,6%,.,1%,-2%
CC[C@H](C)[C@H](NC(=O)[C@H](Cc1ccccc1)NC(=O)[C@H](CCC(=O)O)NC(=O)[C@H](CCCCN)NC(=O)[C@H](C)NC(=O)[C@H](C)NC(=O)[C@H](CCC(N)=O)NC(=O)CNC(=O)[C@H](CCC(=O)O)NC(=O)[C@H](CC(C)C)NC(=O)[C@H](Cc1ccc(O)cc1)NC(=O)[C@H](CO)NC(=O)[C@H](CO)NC(=O)[C@@H](NC(=O)[C@H](CC(=O)O)NC(=O)[C@H](CO)NC(=O)[C@@H](NC(=O)[C@H](Cc1ccccc1)NC(=O)[C@@H](NC(=O)CNC(=O)[C@H](CCC(=O)O)NC(=O)[C@H](C)NC(=O)[C@@H](N)Cc1cnc[nH]1)[C@@H](C)O)[C@@H](C)O)C(C)C)C(=O)N[C@@H](C)C(=O)N[C@@H](Cc1c[nH]c2ccccc12)C(=O)N[C@@H](CC(C)C)C(=O)N[C@H](C(=O)N[C@@H](CCCCN)C(N)=O)C(C)C,.,.,11%,.,.,9%
CC(C)c1ccc(Nc2ncnc3c2nc2n3CCCC2)cc1,.,.,16%,.,-3%,9%
Cc1cccc(-c2nc(CCNC(=O)c3ccccc3Br)cs2)c1,.,.,7%,.,6%,2%
Cc1cc2ccccc2n1CCNC(=O)c1ccc(Br)o1,-25%,0%,79µM*,-1%,?,.
O=C1CC(c2ccc3c(c2)OCCO3)Oc2ccccc21 (stereo not drawn),8.4µM*,0%,-14%,-5%,-9%,0%
Clc1ccc(-c2csc(NNC3=NCCCCC3)n2)cc1,?,0%,50µM*,-12%,2%,11%
CCC1Oc2ccccc2N(CC(=O)NCc2ccc(C)cc2)C1=O (stereo not drawn),.,.,13%,.,-1%,5%
COc1cc(C2NC(=O)NC3=C2C(=O)OC3)cc(OC)c1OC (stereo not drawn),30µM*,10%,-22%,-5%,-6%,.
O=C(Nc1nc(=S)ss1)c1ccc(Cl)cc1Cl,15µM*,3%,-14%,0%,0%,1%
COc1ccc(N2CCN(C(=O)C3CCN(S(=O)(=O)c4cccc5nonc45)CC3)CC2)cc1,.,.,0%,.,-12%,4%
Cc1ccccc1OCC(=O)Nc1ccc(NC(=O)c2ccco2)cc1,21µM*,0%,-16%,2%,-6%,5%
CC[C@]12c3[nH]c4cc(-c5ccco5)ccc4c3CCN1C(=O)[C@@H](CC(=O)NCCCOC)C[C@@H]2C(=O)N1CCN(C(=O)c2ccco2)CC1,21µM*,49%,?,-1%,25%,0%[56.1 µM]
CCn1c(CSc2nc3ccccc3s2)nnc1SCC(=O)c1ccc(Cl)cc1,3µM*,-2%,?,-9%,56%,7%
O=C1/C(=C\c2ccc(O)cc2)SC(=S)N1Cc1ccccc1,46%,?,23%,-1%,?,6%
CC(C)(C)OC(=O)[C@H](Cc1ccccc1)NC(=O)c1nc[nH]c1C(=O)N1CCN(C(=O)OC(C)(C)C)CC1,1%,3%,-14%,2%,0%,.
Cc1nnc2sc(COc3ccccc3)nn2c1=O,-2%,-1%,2%,1%,1%,.
Cc1cc(C)cc(NC(=O)c2cc(C)nc3c2c(C)nn3-c2ccccc2)c1,.,.,-1%,.,13%,2%
CC1(C)Cc2c(cnn2-c2ccc(F)cc2)C(NC(=O)CCN2CCCC2=O)C1 (stereo not drawn),3.4µM*,7%,?,0%,-4%,2%
Cc1ccc(CN(C)C2CCN(C)CC2)cc1,24µM*,0%,-20%,1%,-5%,.
SMILES,PLK1 PBD inh,ASM inhibitor,VDR inh,Tb PFK inh,Pin1 inhibitor,TDP1 block
O=[N+]([O-])c1ccc2nc(NCCCO)nc(-c3ccccc3)c2c1,21µM*,4%,?,-10%,11%,0%
CCN1C(=O)C2(c3ccccc31)c1c(oc3ccc(C)cc3c1=O)C(=O)N2CCCOC(C)C (stereo not drawn),.,.,11%,.,-7%,1%
O=C(CSc1ccccc1)N1CCN(S(=O)(=O)c2ccccc2)CC1,12µM*,0%,-29%,0%,1%,0%
COc1ccc(CNC(=O)CCn2ccc3cc(S(=O)(=O)N4CCCC4)ccc32)cc1,-9%,-1%,-13%,2%,2%,-13%
CCCn1c(SCc2ccc(Cl)cc2)nc2c1c(=O)[nH]c(=O)n2C,21µM*,-15%,-22%,1%,-3%,4%
CCc1ccc(OCCCSc2nc(-c3ccc(C(C)(C)C)cc3)nc3cc(=O)[nH]n23)cc1,.,.,8%,.,?,8%
COC(=O)C1=C(C(=O)OC)[C@@H]2N(C)c3ccccc3[C@@]23C[C@@H](C(=O)OC)N(S(=O)(=O)c2ccc(OC)cc2)C3=N1,.,.,.,.,.,19%[12.3 µM]
O=S(=O)(c1ccc2[nH]c3c(c2c1)CCCC3)N1CCCCC1,2%,-3%,89µM*,1%,11%,7%
O=C(COC(=O)CSc1ccc([N+](=O)[O-])cc1)NCCc1ccccc1,?,-2%,-19%,1%,-2%,.
CCC(CC)c1nnc(NC(=O)C2CC(=O)N(CCc3ccc(F)cc3)C2)s1 (stereo not drawn),24µM*,1%,79µM*,-1%,5%,9%
COC(=O)C1=C(C(=O)OC)[C@@H]2N(C)c3ccc(OC)cc3[C@@]23C[C@@H](C(=O)OC)N(S(=O)(=O)c2cccs2)C3=N1,.,.,.,.,.,15%[12.3 µM]
O=S(=O)(c1cccc(O)c1)N1CCN(S(=O)(=O)c2c(F)cccc2F)CC1,.,.,.,.,-6%,1%
Cc1cc(C)c(S(=O)(=O)/N=C2\C=C(Nc3ccc(C(=O)O)cc3)C(=O)c3ccccc32)c(C)c1,?,-1%,?,-21%,?,7%
O=C(O)c1ccc2[nH]c3c(c2c1)CSCC3,?,0%,45µM*,?,?,20µM*
CCCCn1c(N)c(N(Cc2ccccc2OC)C(=O)CCSC)c(=O)[nH]c1=O,-2%,3%,-4%,-2%,5%,3%
OC[C@H]1OC(O)(CN2CCOCC2)[C@H](O)[C@@H]1O (stereo partly drawn),.,.,5%,.,.,6%
NC(=O)[C@@H]1CSSCCC(=O)N[C@@H](CCCCN=C(N)N)C(=O)NCC(=O)N[C@@H](CC(=O)O)C(=O)N[C@@H](Cc2c[nH]c3ccccc23)C(=O)N2CCC[C@H]2C(=O)N1,.,.,-5%,.,.,.

# Screening data from PubChem.
